Our source for the composite z-score and z-score values is PubChem BioAssay.

Activity calls are given as the source filed them. Unless noted, how the calls were made is not given here.

For assay [1], the system named is Wnt5a (protein binding on small-molecule microarray). As to the kind of experiment: small molecules binding Wnt5a protein – biophysical, small-molecule microarray, 635/667 nm fluorescence, primary screen (AID 1142).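 Further: fluorescence read at 667 nm with signal to noise per printed feature.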 Particulars: 635 nm fluorescence, higher = more signal.
The nature of assay [2]: ATP-based viability of Huh7 replicon cells – cell-based, CellTiter-Glo luminescence, basal, 48 h, cytotoxicity control for HCV replication inhibitor project, primary screen (AID 1143).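 Further: Huh7 hepatoma cells carrying a hepatitis C replication reporter with no stimulus; test concentration not given here.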 Conditions: higher = more signal, called active from +8 up or from −8 down.
The nature of assay [3]: Pseudomonas biofilm growth suppression – PAO1 strain, BacTiter-Glo luminescence, LB-PBS, primary screen (AID 1144). Particulars: P. aeruginosa PAO1 biofilm, 12 h, higher = more signal.
A short description of assay [4]: basal CRE-LacZ reporter activity in PC12 – cell-based, unstimulated, primary screen (AID 1145). Conditions: no forskolin, luminescence, 4.5 h, higher = more signal, called active from +8 up or from −8 down.
Assay [5] can be described thus: forskolin-driven CRE-LacZ activity in PC12 – cell-based, CRE-LacZ reporter, forskolin-stimulated, primary screen (AID 1146).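 Further: PC12 cells with 6xCRE LacZ reporter stimulated by forskolin 10 µM; beta-galactosidase reporter signal reflecting CREB driven transcription.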 Conditions: luminescence, 4.5 h, higher = more signal, called active from +8 up or from −8 down.
Assay [6] deals with Streptavidin (Streptomyces avidinii) (UniProt P22629). As to the kind of experiment: compounds binding control protein streptavidin – biophysical, small-molecule microarray, 635/667 nm fluorescence, artefact control for SMM compound annotation, primary screen (AID 1147).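 Further: signal reflects streptavidin binding to arrayed compounds as a control protein.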 Conditions: higher = more signal.
Assay [7] in a line: probe aInhba binding on compound microarray – biochemical, small-molecule microarray, 635/667 nm fluorescence, primary screen (AID 1148).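 Further: score merges 667nm spot fluorescence with signal-to-noise for antibody binding to printed compounds.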 Particulars: higher = more signal.
For assay [8], the target named is Torsin-1A (Homo sapiens) (UniProt O14656). As to the kind of experiment: TOR1A wild-type binding on microarray – cell lysate, small-molecule microarray, lysate, 635/667 nm, primary screen (AID 1149). Conditions: COS7 hTOR1A-WT lysate, 635 nm fluorescence, higher = more signal.
The target is the same in assay [9]. As to the kind of experiment: torsin A mutant lysate binding on microarrays – cell lysate, small-molecule microarray, COS7 lysate, 635/667 nm fluorescence, primary screen (AID 1150).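 Further: score pools 667 nm emission and signal to noise measuring lysate protein binding.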 Particulars: COS7 hTOR1A mutant lysate, 635 nm fluorescence, higher = more signal.
Assay [10] deals with Sonic hedgehog protein (Shh). As to the kind of experiment: Sonic hedgehog microarray binding compounds – biochemical, small-molecule microarray, 635/667 nm fluorescence, primary screen (AID 1151).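 Further: Shh protein binding to compounds spotted on small-molecule microarray slides; score combines spot fluorescence intensity with signal-to-noise across triplicate slides.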 Conditions: 635 nm fluorescence, higher = more signal.
A short description of assay [11]: optical density shifts of acrAB sulA E. coli – strain DRC41, OD650, 48 h, E. coli filamentation inducer project, primary screen (AID 1152).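 Further: E. coli MC1000 strain DRC41 lacking acrAB efflux pump and sulA.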 Particulars: higher = more signal, called active from +8 up or from −8 down.
Assay [12] in a line: probe aLefty1 binding on compound microarray – biochemical, small-molecule microarray, 635/667 nm fluorescence, primary screen (AID 1153).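 Further: score merges spot fluorescence with signal-to-noise ratio from the scanned slide images.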 Particulars: higher = more signal.
A short description of assay [13]: plasmodial surface anion channel blockers, osmotic lysis – cell-based, P. falciparum Indochina, OD700, 1 h, primary screen (AID 1154). Particulars: P. falciparum Indochina infected RBC osmotic lysis, higher = more signal, called active from +8 up or from −8 down.
Assay [14] in a line: plasmodial surface anion channel blockers, osmotic lysis – cell-based, P. falciparum Indochina, OD700, 2 h, primary screen (AID 1155).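 Further: lysis reports solute entry through the parasite surface anion channel PSAC.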 Conditions: P. falciparum Indochina infected erythrocytes, higher = more signal, called active from +8 up or from −8 down.
A short description of assay [15]: changes in parasitized red cell lysis, either direction – P. falciparum Indochina, OD700, 3 h, PSAC antagonist project, primary screen (AID 1156). Conditions: P. falciparum-infected erythrocytes, osmotic lysis, higher = more signal, called active from +8 up or from −8 down.
Assay [16] in a line: plasmodial surface anion channel blockers, osmotic lysis – cell-based, P. falciparum Indochina, OD700, 18 h, primary screen (AID 1157). Conditions: P. falciparum Indochina infected erythrocytes, osmotic lysis OD700, 18 h; higher = more signal, called active from +8 up or from −8 down.
Assay [17] in a line: S6 kinase pathway phospho-S6 level changes – cell-based, A549, cytoblot, luminescence, serum-stimulated, primary screen (AID 1158).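 Further: serum-stimulated A549 lung adenocarcinoma cells; signal is phosphorylated S6 detected by cytoblot immunostaining with HRP secondary.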 Conditions: 5 h, higher = more signal.
The target in assay [18] is NADPH oxidase 2 (Homo sapiens) (UniProt P04839). As to the kind of experiment: compounds shifting NOX2 Amplex Red fluorescence – cell-based, HEK293-NOX2, PMA-stimulated, NOX inhibitor project, primary screen (AID 1159). Further: test concentration not given here. Particulars: 45 min, higher = more signal, called active from +8 up or from −8 down.
Assay [19] has as its target NADPH oxidase 4 (Homo sapiens) (UniProt Q9NPH5). As to the kind of experiment: compounds shifting NOX4 Amplex Red fluorescence – cell-based, HEK293-NOX4, tetracycline-induced, NOX inhibitor project, primary screen (AID 1160). Particulars: HEK293-NOX4, Amplex Red H2O2 fluorescence, 45 min; higher = more signal, called active from +8 up or from −8 down.
Assay [20] concerns the target NADPH oxidase 5 (Homo sapiens) (UniProt Q96PH1). As to the kind of experiment: compounds shifting NOX5 Amplex Red fluorescence – cell-based, HEK293-NOX5, NOX inhibitor project, primary screen (AID 1161). Conditions: HEK293-NOX5, ionomycin, 45 min, higher = more signal.

Sequence of Torsin-1A (Homo sapiens) (O14656 whole entry, looked up): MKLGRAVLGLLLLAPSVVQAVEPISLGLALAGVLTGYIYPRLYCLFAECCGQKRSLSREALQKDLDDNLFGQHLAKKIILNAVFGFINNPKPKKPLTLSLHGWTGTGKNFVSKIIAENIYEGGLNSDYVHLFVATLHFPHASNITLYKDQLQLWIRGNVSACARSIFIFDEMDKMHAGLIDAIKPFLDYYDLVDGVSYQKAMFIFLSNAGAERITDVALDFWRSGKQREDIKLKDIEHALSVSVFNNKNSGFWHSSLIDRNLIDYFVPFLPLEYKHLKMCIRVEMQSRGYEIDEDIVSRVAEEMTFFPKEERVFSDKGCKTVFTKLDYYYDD
Sequence of NADPH oxidase 4 (Homo sapiens) (Q9NPH5 whole entry, looked up): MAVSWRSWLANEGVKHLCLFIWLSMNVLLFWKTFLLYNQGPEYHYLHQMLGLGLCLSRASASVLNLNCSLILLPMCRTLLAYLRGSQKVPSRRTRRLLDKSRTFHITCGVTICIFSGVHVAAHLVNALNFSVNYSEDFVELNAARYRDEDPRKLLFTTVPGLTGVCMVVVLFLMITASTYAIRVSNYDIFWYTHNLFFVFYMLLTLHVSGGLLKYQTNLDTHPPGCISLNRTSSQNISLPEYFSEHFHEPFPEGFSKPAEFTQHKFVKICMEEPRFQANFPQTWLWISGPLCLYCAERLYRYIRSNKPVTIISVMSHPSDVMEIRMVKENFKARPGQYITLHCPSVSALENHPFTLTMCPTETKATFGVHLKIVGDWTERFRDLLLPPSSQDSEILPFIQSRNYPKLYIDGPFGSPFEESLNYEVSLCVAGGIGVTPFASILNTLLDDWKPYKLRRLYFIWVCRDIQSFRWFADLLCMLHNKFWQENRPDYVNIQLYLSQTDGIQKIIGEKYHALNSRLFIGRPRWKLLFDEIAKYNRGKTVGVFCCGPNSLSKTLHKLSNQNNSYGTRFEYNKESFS
Sequence of Streptavidin (Streptomyces avidinii) (P22629 whole entry, looked up): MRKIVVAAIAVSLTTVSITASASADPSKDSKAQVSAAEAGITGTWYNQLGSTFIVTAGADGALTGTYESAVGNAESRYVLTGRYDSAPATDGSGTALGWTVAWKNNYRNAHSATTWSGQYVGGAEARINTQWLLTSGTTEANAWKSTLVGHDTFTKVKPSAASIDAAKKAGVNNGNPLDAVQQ
Sequence of NADPH oxidase 2 (Homo sapiens) (P04839 whole entry, looked up): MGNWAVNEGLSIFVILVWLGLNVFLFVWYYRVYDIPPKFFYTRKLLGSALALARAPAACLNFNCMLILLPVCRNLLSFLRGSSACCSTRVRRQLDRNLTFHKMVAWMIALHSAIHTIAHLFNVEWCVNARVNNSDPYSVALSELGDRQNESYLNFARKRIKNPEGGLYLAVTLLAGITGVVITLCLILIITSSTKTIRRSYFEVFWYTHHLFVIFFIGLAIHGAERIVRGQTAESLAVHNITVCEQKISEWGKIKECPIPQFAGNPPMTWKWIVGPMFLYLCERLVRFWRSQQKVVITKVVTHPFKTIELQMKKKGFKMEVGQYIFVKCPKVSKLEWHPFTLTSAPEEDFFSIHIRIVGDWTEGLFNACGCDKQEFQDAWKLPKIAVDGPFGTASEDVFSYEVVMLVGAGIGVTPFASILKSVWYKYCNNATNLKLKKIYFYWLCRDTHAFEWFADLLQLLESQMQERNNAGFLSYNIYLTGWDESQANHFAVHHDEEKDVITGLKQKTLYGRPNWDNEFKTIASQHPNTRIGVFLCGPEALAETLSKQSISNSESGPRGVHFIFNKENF
Sequence of NADPH oxidase 5 (Homo sapiens) (Q96PH1 whole entry, looked up): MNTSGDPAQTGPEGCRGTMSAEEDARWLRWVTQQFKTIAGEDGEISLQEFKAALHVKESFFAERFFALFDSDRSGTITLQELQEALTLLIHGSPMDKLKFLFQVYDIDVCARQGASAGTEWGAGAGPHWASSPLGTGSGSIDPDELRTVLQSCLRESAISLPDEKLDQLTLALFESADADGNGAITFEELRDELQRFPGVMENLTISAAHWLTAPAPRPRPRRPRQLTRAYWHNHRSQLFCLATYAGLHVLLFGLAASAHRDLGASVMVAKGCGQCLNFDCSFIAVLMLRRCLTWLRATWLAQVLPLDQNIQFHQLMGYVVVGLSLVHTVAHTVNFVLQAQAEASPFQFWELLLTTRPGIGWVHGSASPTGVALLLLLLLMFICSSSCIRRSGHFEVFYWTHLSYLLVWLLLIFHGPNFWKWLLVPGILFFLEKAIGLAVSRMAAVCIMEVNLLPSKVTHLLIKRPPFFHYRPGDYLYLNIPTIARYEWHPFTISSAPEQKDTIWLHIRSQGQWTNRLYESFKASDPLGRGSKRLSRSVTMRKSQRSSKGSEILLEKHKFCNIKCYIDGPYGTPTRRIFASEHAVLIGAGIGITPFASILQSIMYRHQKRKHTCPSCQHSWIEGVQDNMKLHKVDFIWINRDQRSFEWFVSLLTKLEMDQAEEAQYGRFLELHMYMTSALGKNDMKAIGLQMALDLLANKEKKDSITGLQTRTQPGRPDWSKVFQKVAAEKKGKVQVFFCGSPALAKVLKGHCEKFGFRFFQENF

For the compound `COc1cc(NN2C(C(O)c3ccco3)C=CC3C(=O)N(c4ccccc4)C(=O)C32)cc(OC)c1OC` (stereo not given), the composite z-score in assay [1] was -0.286; in assay [6] it was 0.0123; in assay [7], -0.153; in assay [8] it was -0.967; in assay [9], 0.594; in assay [10], 0.179. Besides, the composite z-score in [12] is -0.441. For the same compound, the z-score in assay [2] is -2.49 (inactive); in assay [3], -0.225 (inactive); in assay [4] it was 0.0501 (inactive); in assay [5], -0.462 (inactive); in assay [11], -1.37 (inactive); in [13] it was 0.886 (inactive). The z-score in assay [14] is -1.47 (inactive); in [15] it was 1.06 (inactive); in [16], -1.28 (inactive); in assay [17] it was 1.29; in assay [18], -3.15 (inactive); in [19], -4.23 (inactive). Besides, the z-score in assay [20] was -5.73.

For `CO[C@H]1O[C@H](CO)[C@@H](OC(=O)Nc2cccc(F)c2)[C@H](OC(=O)Nc2ccccc2)[C@@H]1OC(=O)Nc1ccccc1`, the composite z-score in [1] amounted to 0.343; in assay [6] it was 0.255; in assay [7] it was 0.289; in [8] it was 0.434; in assay [9], 0.505; in assay [10], 1.17. Besides, the composite z-score in assay [12] is 0.22. The z-score in assay [2] was -5.79 (inactive); in assay [3] it was -0.125 (inactive); in assay [4], -0.459 (inactive); in assay [5], -0.74 (inactive); in assay [11], -1.17 (inactive); in [13] it was 8.61 (active). The z-score in [14] was 1.93 (inactive); in assay [15], -0.476 (inactive); in assay [16], 1.4 (inactive); in assay [17], 0.646; in [18], -1.12 (inactive); in assay [19] it was -0.322 (inactive). The z-score in [20] is -1.08.

Regarding `O=C(CS)NCCCCCCNC(=O)[C@@H]1C[C@@H]2C(=O)N[C@@H](Cc3ccccc3)C(=O)N2[C@@H]1c1cccc(OCCO)c1`, the composite z-score in assay [1] is 0.879; in [6], 0.253; in assay [7] it was -0.163; in assay [8], 1.1; in [9], 1.48; in assay [10] it was 1.49. This compound also registered a composite z-score in assay [12] of -0.073. Further, the z-score was 0.0037 (inactive) in assay [2]; -0.614 (inactive) in [3]; -0.134 (inactive) in assay [4]; -0.112 (inactive) in assay [5]; -0.92 (inactive) in [11]; 4.39 (inactive) in [13]. Further, the z-score is 0.198 (inactive) in assay [14]; 0.839 (inactive) in [15]; 0.0799 (inactive) in assay [16]; -0.775 in assay [17]; 1.75 (inactive) in assay [18]; 0.728 (inactive) in [19]. Besides, the z-score in assay [20] was -0.131.

For `CO[C@H]1O[C@H](CO)[C@@H](OC(=O)Nc2ccc(Oc3ccccc3)cc2)[C@H](OC(=O)Nc2ccc3c(c2)OCO3)[C@H]1OC(=O)Nc1ccc2c(c1)OCO2`, the composite z-score in [1] was 0.636; in assay [6] it was 0.412; in [7] it was 0.443; in [8], 0.387; in assay [9], 0.661; in [10] it was 1.41. In addition, the composite z-score in assay [12] was found to be 0.523. The z-score in assay [2] was -1.48 (inactive); in assay [3], -0.822 (inactive); in assay [4], 1.09 (inactive); in [5], -0.922 (inactive); in [11], 0.97 (inactive); in [13], 7.24 (inactive). In addition, the z-score in [14] is 0.996 (inactive); in [15], 0.902 (inactive); in [16], 0.397 (inactive); in assay [17], 1.2; in [18] it was 0.706 (inactive); in assay [19], -1.65 (inactive). For the same compound, the z-score in assay [20] is -0.714.
